# Test results from PubChem BioAssay AID1159580 (chemical genetic matrix, 2015).
# “And” between values parts separate entries of the source, which are not always exact repeats. Equal entries are not always repeated. The whole screen tested about 5,500 compounds, of which about 2,000 (36%) were called active. Inconclusive results (about 18%) are left out. The list shows a part of the results. Values without a mark were called inactive. Cut-off read from the data, not from the text of the source: active = normalized growth mostly below about 0.91 (no sharp cut-off); inconclusive = no clear call, values can overlap the other calls; inactive = mostly above about 0.92.
# Assay: chemical genetic growth profiling, strain panel (AID 1159580);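 note: tested at 20 µM; growth read once vehicle control cultures reached saturation at 30 °C; 1 = growth at the plate median or of vehicle wells; lower values mean less growth of the strain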
# Settings: growth OD
# [1] = S. cerevisiae deletion strains, locus YBR229C, strain ROT2, hits give low values
# [2] = S. cerevisiae deletion strains, locus YDL101C, strain DUN1, hits give low values
# [3] = S. cerevisiae deletion strains, locus YEL061C, strain CIN8, hits give low values
# [4] = S. cerevisiae deletion strains, locus YGR078C, strain PAC10, hits give low values
# [5] = S. cerevisiae deletion strains, locus YHR030C, strain SLT2, hits give low values
# [6] = S. cerevisiae deletion strains, locus YHR087W, strain rtc3, hits give low values
# [7] = S. cerevisiae deletion strains, locus YJR043C, strain POL32, hits give low values
# [8] = S. cerevisiae deletion strains, locus YJR075W, strain HOC1, hits give low values
# [9] = S. cerevisiae deletion strains, locus YKL190W, strain CNB1, hits give low values
# [10] = S. cerevisiae deletion strains, locus YLR039C, strain RIC1, hits give low values
# [11] = S. cerevisiae deletion strains, locus YLR058C, strain SHM2 (second series), hits give low values
# [12] = S. cerevisiae deletion strains, locus YLR085C, strain ARP6, hits give low values
# [13] = S. cerevisiae deletion strains, locus YLR262C, strain YPT6, hits give low values
# [14] = S. cerevisiae deletion strains, locus YML094W, strain GIM5, hits give low values
# [15] = S. cerevisiae deletion strains, locus YMR219W, strain ESC1, hits give low values
# [16] = S. cerevisiae deletion strains, locus YMR263W, strain SAP30, hits give low values
# [17] = S. cerevisiae deletion strains, locus YNL153C, strain GIM3, hits give low values
# [18] = S. cerevisiae deletion strains, locus YNL298W, strain CLA4 (second series), hits give low values
# [19] = S. cerevisiae deletion strains, locus YNL322C, strain KRE1, hits give low values
# [20] = S. cerevisiae deletion strains, locus YNR030W, strain Alg12, hits give low values
# [21] = S. cerevisiae deletion strains, locus YOL006C, strain TOP1, hits give low values
# [22] = S. cerevisiae deletion strains, locus YPL055C, strain LGE1, hits give low values
# [23] = S. cerevisiae deletion strains, locus YPL241C, strain CIN2, hits give low values
# [24] = S. cerevisiae deletion strains, locus YPR135W, strain CTF4, hits give low values
smiles,measurement,setting,value
Nc1ccc(Oc2ccc(Cl)cc2C2CCCCC2)nc1,normalized growth,[1],0.821 (active)
same,normalized growth,[2],0.897 (active)
same,normalized growth,[3],0.845 (active)
same,normalized growth,"S. cerevisiae deletion strains, locus YGR052W, strain FMP48, hits give low values",0.796
same,normalized growth,[4],0.855 (active)
same,normalized growth,[5],0.181 (active) and 0.708 (active)
same,normalized growth,"S. cerevisiae deletion strains, locus YHR079C, strain IRE1, hits give low values",0.794 (active)
same,normalized growth,"S. cerevisiae deletion strains, locus YHR082C, strain KSP1, hits give low values",0.766 (active)
same,normalized growth,[6],0.702 (active)
same,normalized growth,"S. cerevisiae deletion strains, locus YJL095W, strain BCK1, hits give low values",0.849
same,normalized growth,[7],0.852 (active)
same,normalized growth,"S. cerevisiae deletion strains, locus YJR066W, strain TOR1, hits give low values",0.787 (active)
same,normalized growth,[8],0.689 (active)
same,normalized growth,"S. cerevisiae deletion strains, locus YKL171W, strain NNK1, hits give low values",0.889
same,normalized growth,[9],0.658 (active)
same,normalized growth,"S. cerevisiae deletion strains, locus YKL203C, strain TOR2, hits give low values",0.92
same,normalized growth,[10],0.386 (active)
same,normalized growth,[11],0.915 (active)
same,normalized growth,[12],0.451 (active)
same,normalized growth,"S. cerevisiae deletion strains, locus YLR113W, strain HOG1, hits give low values",0.705
same,normalized growth,[13],0.355 (active)
same,normalized growth,[14],0.636 (active)
same,normalized growth,[15],0.935 (active)
same,normalized growth,[16],0.824 (active)
same,normalized growth,"S. cerevisiae deletion strains, locus YMR307W, strain GAS1, hits give low values",0.162 (active)
same,normalized growth,[17],0.905 (active)
same,normalized growth,"S. cerevisiae deletion strains, locus YNL207W, strain RIO2, hits give low values",0.918
same,normalized growth,[18],0.528 (active)
same,normalized growth,[19],0.945
same,normalized growth,[20],0.601 (active)
same,normalized growth,[21],0.728 (active)
same,normalized growth,"S. cerevisiae deletion strains, locus YOR119C, strain RIO1, hits give low values",0.879
same,normalized growth,"S. cerevisiae deletion strains, locus YOR231W, strain MKK1, hits give low values",0.941
same,normalized growth,[22],0.745 (active)
same,normalized growth,[23],0.675 (active)
same,normalized growth,"S. cerevisiae deletion strains, locus YPL256C, strain CLN2, hits give low values",0.748 (active)
same,normalized growth,[24],0.365 (active)
Cc1cc(Cl)ccc1Oc1ccc(N)cn1,normalized growth,"S. cerevisiae deletion strains, locus YAL013W, strain DEP1, hits give low values",0.989
same,normalized growth,[1],0.977
same,normalized growth,[2],0.971
same,normalized growth,"S. cerevisiae deletion strains, locus YDR150W, strain NUM1, hits give low values",0.898
same,normalized growth,[3],0.993
same,normalized growth,[4],0.984
same,normalized growth,[5],0.486 (active)
same,normalized growth,[6],0.989
same,normalized growth,[7],0.977
same,normalized growth,[8],0.952
same,normalized growth,[9],0.928 (active)
same,normalized growth,[10],0.541 (active)
same,normalized growth,[11],0.986
same,normalized growth,[12],0.602 (active)
same,normalized growth,[13],0.544 (active)
same,normalized growth,[14],0.878
same,normalized growth,[15],0.992
same,normalized growth,[16],0.92
same,normalized growth,"S. cerevisiae deletion strains, locus YNL128W, strain TEP1, hits give low values",1
same,normalized growth,[17],0.99
same,normalized growth,[18],0.891
same,normalized growth,[19],1.01
same,normalized growth,[20],0.981
same,normalized growth,[21],0.938
same,normalized growth,[22],0.889
same,normalized growth,[23],0.917
same,normalized growth,[24],0.602 (active)
same,normalized growth,"S. cerevisiae strains, strain wild type, hits give low values",0.953
